Screening results from PubChem.
NOTCH ag: agonists of NOTCH signaling | NOTCH signaling luciferase reporter cells, luminescence | 15,000 compounds, 0.4% hits | activation, % at 2.5 µM | AID 434982, 2010; in the data active = activation above about 2.2%
TLR4 MyD88 blk: inhibitors of human TLR4-MyD88 binding. Toll-like receptor 4 (Homo sapiens), O00206. Cell-based TLR4-MyD88 binding inhibition assay. inhibition, % at 10 µM. 16,000 compounds, 0.06% hits; in the data active = inhibition above about 45%
PME-1 Maybridge: inhibitors of human PME-1 in Maybridge library; Protein phosphatase methylesterase 1 (Homo sapiens), Q9Y570; recombinant PME-1, FP-Rh probe fluorescence polarization; inhibition, % at 9 µM; 16,000 compounds, 0.5% hits; in the data active = inhibition above about 30%
KOR antag MB: antagonists of human kappa opioid receptor OPRK1, Maybridge library; Kappa-type opioid receptor (Homo sapiens), P41145; OPRK1 cells, antagonist mode, fluorescence readout; inhibition, % at 9 µM; 16,000 compounds, 0.4% hits; AID 652031, 2013; in the data active = inhibition above about 50%
Target sequence (P41145 whole entry, looked up): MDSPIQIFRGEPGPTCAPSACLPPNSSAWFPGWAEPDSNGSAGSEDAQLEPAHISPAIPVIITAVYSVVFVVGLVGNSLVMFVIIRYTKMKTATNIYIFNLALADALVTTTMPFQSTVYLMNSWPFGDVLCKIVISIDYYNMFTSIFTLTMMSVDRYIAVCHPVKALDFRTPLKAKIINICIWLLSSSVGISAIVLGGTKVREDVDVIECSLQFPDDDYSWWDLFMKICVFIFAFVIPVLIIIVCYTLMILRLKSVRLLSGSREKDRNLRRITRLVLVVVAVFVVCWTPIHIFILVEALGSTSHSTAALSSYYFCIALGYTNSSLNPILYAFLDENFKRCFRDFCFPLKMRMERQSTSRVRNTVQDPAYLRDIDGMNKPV
S1P1 ag: activates the human S1P1 receptor; Sphingosine 1-phosphate receptor 1 (Homo sapiens), P21453; S1P1 agonist cell-based reporter assay; activation, % at 4.5 µM; 16,000 compounds, 1.5% hits; AID 1044, 2008; in the data active = activation above about 80%
Each line names hits and unclear results; the compound was inactive in the other large screens. Hits are enriched below; roughly 2.6% of the tested compounds scored in any of these assays.

CNC(=O)Cc1csc2ccc(Cl)cc12	none
CCCS(=O)(=O)/C(C#N)=N/Nc1cc(C(F)(F)F)cc(C(F)(F)F)c1	S1P1 ag 117
CSc1nc(C(N)=O)cc(=O)[nH]1	none
O=C(c1cc2ccccc2s1)N1CCN(C(c2ccccc2)c2ccccc2)CC1	S1P1 ag 83
Cc1c(N=NC2=C(O)CC(C)(C)CC2=O)cc2c(c1[N+](=O)[O-])C(C)(C)CC2(C)C	none
COC(=O)C1=C(N)CC(c2ccccc2)S1 (stereo not given)	none
COC(=O)C1=CN2c3ccccc3SC2(C(=O)OC)C(C(=O)OC)=C1C(=O)OC (stereo not given)	S1P1 ag 99 (no result: TLR4 MyD88 blk)
COc1ccccc1C1CCN(S(=O)(=O)c2cc(Cl)cc(Cl)c2)CC1	none
CSC(=CC(=O)c1ccncc1)SC	NOTCH ag 3.5
Cc1nc2ccccn2c1C(=O)NNS(=O)(=O)c1sc2ccc(Cl)cc2c1C	S1P1 ag 100
O=C(NCc1cc(F)cc2c1OCOC2)c1cc(-c2ccc(Cl)cc2)oc1C(F)(F)F	none
O=C(/C(=C\c1ccccc1)n1ccnc1)c1ccccc1OCc1ccccc1	S1P1 ag 121 (no result: NOTCH ag)
CC(=O)c1csc(Nc2ccc(Cl)cc2)n1	NOTCH ag 2.2
CSC(=NCc1sccc1CSc1ccc(Cl)cc1)NC#N	S1P1 ag 97
N/C(=N\OC(=O)c1cccc(C(F)(F)F)c1)c1ccc(OCC(F)(F)F)nc1	S1P1 ag 84
O=C(NCCNc1nccc(C(F)(F)F)n1)C1CC1	PME-1 Maybridge 96
Cc1ccccc1/C(N)=N/OC(=O)c1ccc(C(C)(C)C)s1	S1P1 ag 103
N#CC(C#N)=c1ccc(=C(C#N)C#N)cc1	none
CCCc1c(OCCCOc2ccc3c(=O)c(-c4ccccc4)coc3c2)ccc(C(C)=O)c1O	S1P1 ag 95
Cc1cc(-c2nnc(-c3cccc(C(F)(F)F)c3)o2)no1	S1P1 ag 80
Cc1cc(N/N=C/c2cccs2)c([N+](=O)[O-])cc1[N+](=O)[O-]	none
COc1ccc(OS(=O)(=O)c2sc(Br)cc2Br)cc1	KOR antag MB 52
Cc1c(NCN2C(=O)CCC2=O)cc2c(c1[N+](=O)[O-])C(C)(C)CC2(C)C	S1P1 ag 81
Clc1ccc(-c2csc(Nc3ccccc3)n2)cc1	none
CC(CCC(C)OC(=O)c1ccccc1C(=O)O)OC(=O)c1ccccc1C(=O)O (stereo not given)	KOR antag MB 60
COCCOc1ccc([N+](=O)[O-])cc1C(=O)O	none (no result: NOTCH ag)
O=C(NC(=O)N1CCOCC1)c1ccc([N+](=O)[O-])s1	S1P1 ag 89
N/C(=N\OC(=O)c1cccc(Cl)c1)c1cccc(C(F)(F)F)c1	S1P1 ag 99
N/C(=N\OC(=O)c1c(F)cccc1F)c1cccc(-n2cccc2)c1	S1P1 ag 95
O=C(Nc1ccc(N2CCN(c3ncccc3C(F)(F)F)CC2)nc1)Nc1ccc(F)cc1F	none
Cc1c(C)n(Cc2ccc(Br)cc2)c(=O)n(Cc2ccc(Br)cc2)c1=O	S1P1 ag 102
Cc1noc(-c2ccccc2)c1NC(=O)Nc1cc(C2CC2)nn1C	none
COC(=O)c1cnc(Sc2ccc(Cl)cc2)nc1C(F)(F)F	none
Cc1onc(-c2ccccc2)c1CNS(=O)(=O)c1cnn(-c2ccccc2)c1C	KOR antag MB 106
N#Cc1c(Cl)c(Cl)c(Cl)c(Cl)c1C#N	S1P1 ag 110
CC1CC(=O)Nc2ccccc2N1S(=O)(=O)c1cn(C)cn1 (stereo not given)	S1P1 ag 121
O=[N+]([O-])c1cc(Cl)c(N2CCOCC2)cc1N1CCOCC1	NOTCH ag 6.3
N#CC(C#N)=NNc1ccc2c(c1)OCCO2	S1P1 ag 94
N#C/C(=C\Nc1ccc(Cl)cn1)C(=O)c1cccc(CSc2ccccc2)c1	none
FC(F)(F)c1cccc(-c2noc(-c3ccc(-c4cccs4)s3)n2)c1	none
N#Cc1c(-c2ccco2)c2c([nH]c1=O)-c1ccccc1OC2	none
Brc1ccc(-c2csc(Nc3ccncc3)n2)cc1	KOR antag MB 68
COc1cc2c(cc1OC)CC(=O)OC2	S1P1 ag 81
COc1ccccc1NS(=O)(=O)c1ccc(Cl)s1	PME-1 Maybridge 32 (no result: NOTCH ag)
Cc1nc(-c2cccs2)sc1-c1ccnn1C(=O)c1ccc(F)cc1	none
O=C(OCCOc1ccc(Cl)cc1Cl)c1ccc([N+](=O)[O-])o1	none
Oc1c(Cl)cc(Cl)cc1C=Nc1ccc2c(c1)COCO2	none
Cc1oc(-c2ccc(Cl)cc2)cc1C(=O)C(C#N)=C1SCCS1	none
Cc1csc(-c2nc(-c3ccc(C(F)(F)F)cc3)no2)c1	S1P1 ag 86
N#CC1=C(N)C2=C(N3CCOCC3)CCCC2C1(C#N)C#N (stereo not given)	none
CCOC(=O)c1cnc(SCc2ccc(Cl)cc2)nc1C(F)(F)F	S1P1 ag 81
C=CCn1c(-c2sc3nnc(-c4ccccc4)c(-c4ccccc4)c3c2N)n[nH]c1=S	KOR antag MB 57
CN(C)CCNC(=O)c1ccc(N2CCOCC2)nc1	none
CNC(=O)n1nc(C)c(Cc2csc3ccc(Cl)cc23)c1C	PME-1 Maybridge 48
N/C(=N/OC(=O)Nc1cccc(C(F)(F)F)c1)C1COc2ccccc2O1 (stereo not given)	NOTCH ag 2.4
Cn1nc(-c2ccccc2)cc1NC(=O)Nc1cccs1	PME-1 Maybridge 32
COc1ccccc1NS(=O)(=O)c1ccccc1[N+](=O)[O-]	none
COC(=O)c1ccccc1-n1cccc1C(=O)OC	none
COCCOc1ccc(N=Cc2ccccc2O)cc1C(=O)O	NOTCH ag 3.1
O=C(Cn1c2c(c(=O)n3ncnc13)CCC2)N/N=C/c1cccs1	none
CC(=O)Nc1cc([N+](=O)[O-])ccc1Sc1ccccc1N	none
N#CCSC1=CC(=O)CC(c2ccccc2)S1 (stereo not given)	S1P1 ag 91
Cn1c2c(c(=O)n3ncnc13)CCCC2	S1P1 ag 91
C#CC(/C=C/C)OC(=O)c1ccccc1C(=O)O (stereo not given)	none
Nc1ccc(C(=O)O)c2c(C(=O)O)cccc12	PME-1 Maybridge 49
N/C(=N\OC(=O)Nc1cccc(C(F)(F)F)c1)C1CSCCS1 (stereo not given)	none
N#CCC(=O)c1cccc(CSc2cccc(C(F)(F)F)c2)c1	none
CCOCCOc1ccc2oc(C(=O)CC(=O)OCC)cc(=O)c2c1	none
N#Cc1c(Cl)cccc1I	none
CSc1nnc(SCC(=O)N2CCC(C(F)(F)F)CC2)s1	NOTCH ag 2.7
NC(=S)c1cccc(-n2cccc2)c1	none
COc1ccc(C(=O)Nc2ccc(N3CCN(c4ncccc4C(F)(F)F)CC3)nc2)cc1	S1P1 ag 93
CC(=O)Nc1cc([N+](=O)[O-])ccc1-n1cc(C)c(C(F)(F)F)n1	TLR4 MyD88 blk 50
O=C(Cc1csc2ccccc12)Nc1ccc(F)cc1	PME-1 Maybridge 58
O=C(/C=C/c1ccc2c(c1)OCO2)Nc1ccc(Cl)cc1Cl	none
Cc1nc(-c2noc(-c3ccc(C(F)(F)F)cc3)n2)cs1	none
